An excerpt weighted towards active compounds, which were near 11% of everything screened.
HPGD block – qHTS Assay for Inhibitors of HPGD (15-Hydroxyprostaglandin Dehydrogenase) | 15-hydroxyprostaglandin dehydrogenase [NAD(+)] (Homo sapiens), P15428 | 150,000 tested, 4.3% active | Potency, µM, inactives show at the highest dose activity change, negative = inhibition, actives largely listed as inhibitors | purified HPGD, NADH fluorescence kinetic, PGE2 substrate; note: potency is the fitted concentration of half-maximal effect
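20 nM HPGD preincubated 15 min at room temperature with compound in 50 mM Tris-HCl pH 8, 0.01% Tween 20. Started with 1 mM NAD+ and 30 uM prostaglandin E2; NADH fluorescence (360/450 nm) read 5 times over 30-s intervals, last minus first.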
12-hLO inh – qHTS Assay for Inhibitors of 12-hLO (12-human lipoxygenase). purified 12-hLO, xylenol orange hydroperoxide absorbance. Potency, µM (top dose mostly 57.1 µM), for inactives: at the top dose activity change, negative = inhibition, most hits filed as inhibitors. 150,000 tested, 0.12% active; active = well fitted curve in the direction sought with a large enough effect; inconclusive = small, poorly fitted or top-dose-only effect, or another doubt; inactive = no such curve, though single readings can be large; an effect the other way counts as inactive or inconclusive; note: potency is the fitted concentration of half-maximal effect; nearly all actives have a fitted effect of over 55% in size
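Hydroperoxide output read as Fe(III)-xylenol orange absorbance, 573-to-405 nm ratio, after 30 min reaction with 40 uM arachidonic acid. Enzyme: 150 nM purified human 12hLO, 15 min compound preincubation; 25 mM Hepes pH 7.0, room temperature.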
ALDH1A1 block – qHTS Assay for Inhibitors of Aldehyde Dehydrogenase 1 (ALDH1A1); Aldehyde dehydrogenase 1A1 (Homo sapiens), P00352; Purified ALDH1A1, NADH fluorescence, propionaldehyde substrate; Potency, µM (highest dose often 75.3 µM), without a hit: at the highest dose activity, negative = inhibition, usual class: inhibitors; 220,000 tested, 7.3% active; AID 1030, 2008;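 note: potency is the fitted concentration of half-maximal effect; plate controls were no enzyme wells and a reference inhibitor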
Target sequence (P00352 whole entry, looked up): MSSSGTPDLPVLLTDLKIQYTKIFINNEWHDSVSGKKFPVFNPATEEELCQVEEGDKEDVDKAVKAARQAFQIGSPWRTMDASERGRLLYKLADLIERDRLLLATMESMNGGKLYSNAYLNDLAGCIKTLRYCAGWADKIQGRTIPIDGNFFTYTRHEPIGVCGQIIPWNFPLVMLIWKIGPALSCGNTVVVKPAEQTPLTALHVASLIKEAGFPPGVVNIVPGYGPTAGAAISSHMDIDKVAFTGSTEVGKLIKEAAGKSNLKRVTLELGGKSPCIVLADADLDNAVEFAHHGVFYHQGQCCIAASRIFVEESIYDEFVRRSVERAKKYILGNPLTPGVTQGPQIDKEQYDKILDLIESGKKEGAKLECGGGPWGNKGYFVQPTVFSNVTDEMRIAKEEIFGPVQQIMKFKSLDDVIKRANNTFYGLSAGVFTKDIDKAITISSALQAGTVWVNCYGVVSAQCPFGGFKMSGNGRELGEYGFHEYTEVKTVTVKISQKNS
IMPase inh – qHTS Assay for Identifying the Cell-Membrane Permeable IMPase Inhibitors; inhibition (IP1 accumulation), % at 46.1 µM; 120,000 tested, under 10 active; CHO-M1 cells, IP1 accumulation, HTRF TR-FRET ratio; active = well fitted curve in the direction sought with a large enough effect in the signal ratio, not every such curve was filed as active; inconclusive = small, poorly fitted or top-dose-only effect, or a change in a side signal; inactive = no such curve, though single readings can be large or run the other way; the % refers to the signal ratio;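 note: cells stimulated with carbachol in lithium chloride buffer; plate controls were DMSO basal wells for no effect and reference inhibitor wells for full effect; higher means more IMPase inhibition seen as more IP1 and lower FRET ratio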
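Cellular IMPase inhibition is scored as a rise in cytosolic IP1, detected by competitive TR-FRET between d2-labelled IP1 and a europium anti-IP1 antibody. M1-expressing CHO cells were stimulated with carbachol for 30 min at 37C, with lithium (50 mM LiCl) present in the buffer.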
PNC inhibitor – High Content Assay for Compounds that inhibit the Assembly of the Perinucleolar Compartment | PC3M PTB-GFP, PNC prevalence imaging, 16 h; hits give low values | activity change (PNC), negative = inhibition, % at 10 µM | 140,000 tested, 3.1% active;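 active = readout at or below -70, meaning at least 70% loss of cells showing the perinucleolar compartment, a nuclear body marking cancer cells; inconclusive = readout between -30 and a set limit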;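 note: plate controls were DMSO wells for no effect and camptothecin positive control wells for full effect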
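Compounds are pinned in duplicate onto adhered PC3M cells stably expressing GFP-tagged PTB and incubated 16 h at 37 C. Cells are then fixed, nuclei stained with Hoechst, and PNC-positive cells counted.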
IMPase Li inh – qHTS Assay for Identifying the Cell-Membrane Permeable IMPase Inhibitors: Potentiation with Lithium; CHO-M1 cells, IP1 TR-FRET (IP-One), carbachol + lithium; 210,000 tested, 0.35% active; Potency, µM (highest dose often 59.4 µM), for inactives: at the highest dose activity, negative = IMPase inhibition, hits mostly inhibitors; active = well fitted curve in the direction sought with a large enough effect; inconclusive = small, poorly fitted or top-dose-only effect, or another doubt; inactive = no such curve, though single readings can be large; an effect the other way counts as inactive or inconclusive;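 note: IP1 builds up when IMPase is blocked and the TR-FRET signal falls; potency is the fitted concentration of half-maximal effect; plate controls were basal vehicle for no effect and high inhibitor control for full effect; nearly all actives have a fitted effect of over 50% in size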
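Lithium-sensitised IP1 accumulation assay; M1-expressing CHO cells treated 30 min at 37C with compound. Competitive antibody detection by time-resolved FRET followed a 10 min room-temperature lysis step.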
Active calls of the source: *; [ ] = dose if it differs, or a comment. Unless noted, calls come from the whole dose curve; as a rule, active = well fitted inhibition curve with a large enough effect (not every such curve was filed as active); inconclusive = small, poorly fitted or top-dose-only effect, or another doubt; inactive = no such curve, though single readings can be large or run the other way. Unless noted, % is set by controls: 0 for no effect and ±100 for the full control effect.

N#Cc1cccc(-c2nc3cnc(N4CCOCC4)nc3n(C[C@H]3CCCO3)c2=O)c1 was read as ALDH1A1 block inconclusive and IMPase Li inh 6%.
For COc1cccc(NC(=S)/C(=C(\[O-])c2ccc([N+](=O)[O-])cc2)[n+]2ccccc2)c1 the results were ALDH1A1 block 13µM* and IMPase Li inh 13%.
Screening Cc1cc(C)cc(N2C(=O)CN(Cc3sccc3C)C2=S)c1 returned HPGD block 28µM*, 12-hLO inh -2%, ALDH1A1 block 0%, PNC inhibitor -28 and IMPase Li inh 3%.
Screening CC(=O)CSc1nc(-c2cccs2)c(C#N)c(=O)[nH]1 returned ALDH1A1 block -8% and IMPase Li inh 7.9µM*.
Cc1noc(C)c1-c1nc(N(C)Cc2ccco2)c2ccccc2n1 was read as ALDH1A1 block inconclusive and IMPase Li inh 15%.
Screening O=C1CCC=C1C(O)c1ccccc1 (stereo not drawn) returned HPGD block -13%, 12-hLO inh 18%, ALDH1A1 block 1% and IMPase Li inh -6%.
`Cc1ccc(N2C(=N)SCC2=O)cc1Cl` gave HPGD block 14µM*, 12-hLO inh -3%, ALDH1A1 block inconclusive, PNC inhibitor inconclusive and IMPase Li inh -4%.
Screening O=C(OCC(=O)c1cccs1)c1ccccc1 returned HPGD block 14µM*, 12-hLO inh -2%, ALDH1A1 block 13µM*, IMPase inh -8, PNC inhibitor -13 and IMPase Li inh 10%[38.3 µM].
For Cc1cc(Nc2ccccc2C(=O)O)nc2nc3ccccc3c(=O)n12 the results were HPGD block -2%, 12-hLO inh -1%, ALDH1A1 block inconclusive, IMPase inh 0, PNC inhibitor -90* and IMPase Li inh -6%.
Cc1ccccc1Nc1c(-c2ccc(O)cc2)nc2c(C)cccn12 was read as IMPase inh -15.
Screening O=C1NC[C@H](c2ccccc2)N1 returned HPGD block -16%, ALDH1A1 block -9% and IMPase Li inh 22%.
Screening CC1CCCN(C(=S)SCC(=O)c2cc(Br)cc(Br)c2O)C1 (stereo not drawn) returned ALDH1A1 block 25µM* and IMPase Li inh 14%.
`Cn1cccc1Cc1nnc(SCC(=O)N2CCCC2)n1CCc1ccccc1` gave HPGD block -13%, 12-hLO inh 1%, ALDH1A1 block inconclusive, IMPase inh -4, PNC inhibitor -15 and IMPase Li inh -11%[38.3 µM].
For O=[N+]([O-])c1ccc2nc(CCCO)[nH]c2c1 the results were ALDH1A1 block -2% and IMPase Li inh 6%.
`CCN(CC)CCC[C@H](C)Nc1c2ccc(Cl)cc2nc2ccc(OC)cc12` gave HPGD block inconclusive, 12-hLO inh 0%[25.6 µM], ALDH1A1 block inconclusive, IMPase inh 12[20.6 µM] and IMPase Li inh 27%.
`COC(=O)C1=C(C)N(Cc2ccccc2)C2=C(C(C)=O)C[C@@](O)(C(=O)OC)C(=O)N2C1c1ccccc1` (stereo partly drawn) gave ALDH1A1 block -6%[13.5 µM].
O=C(CSc1nnc(-c2cnccn2)n1Cc1ccco1)c1ccccc1 was read as HPGD block 16µM*, 12-hLO inh -9%, ALDH1A1 block -2%, IMPase inh -2, PNC inhibitor 7 and IMPase Li inh -5%[38.3 µM].
Screening CCN(c1cccc(C)c1)S(=O)(=O)c1c(C)[nH]c(=O)[nH]c1=O returned HPGD block -5%, 12-hLO inh 8%, ALDH1A1 block 10%, IMPase inh 6, PNC inhibitor 19 and IMPase Li inh 11%[38.3 µM].
For COc1ccc(Oc2ncc3ncc(=O)n(Cc4cccs4)c3n2)cc1 the results were HPGD block -16%, 12-hLO inh -8%, ALDH1A1 block inconclusive and IMPase Li inh 21%.
COc1ccc(-c2n(CC(=O)OC3CC(C)CCC3C(C)C)c3ccccc3[n+]2C)cc1 (stereo not drawn) was read as ALDH1A1 block 6.3µM* and IMPase Li inh 20%.
`CCn1c2ccccc2c2cc(NC(=O)COC(=O)c3cccc(S(=O)(=O)NC)c3)ccc21` gave HPGD block -7%, 12-hLO inh 2%, ALDH1A1 block -4%, PNC inhibitor inconclusive and IMPase Li inh 4%.
Screening CCC(CC)C(=O)Nc1nnc(-c2cccs2)s1 returned HPGD block inconclusive, 12-hLO inh -7%, ALDH1A1 block inconclusive, IMPase inh -1, PNC inhibitor 8 and IMPase Li inh -6%[38.3 µM].
`CCCN(CC(=O)Nc1ccc(Cl)cc1Cl)C(=O)/C=C/c1ccco1` gave HPGD block -3%, 12-hLO inh -8%, ALDH1A1 block 0.22µM*, IMPase inh 4, PNC inhibitor inconclusive and IMPase Li inh 8%.
Screening COc1ccc(N2C(=O)CC(Sc3ncccc3C(=O)O)C2=O)cc1 (stereo not drawn) returned HPGD block -4%, 12-hLO inh -5%, ALDH1A1 block inconclusive, IMPase inh -9, PNC inhibitor -3 and IMPase Li inh 15%[38.3 µM].
For CCOC(=O)c1ccc(N=C2SC(C(=O)Nc3ccccc3)CC(=O)N2C)cc1 (stereo not drawn) the results were IMPase inh 0.
CCCCN(CC)Cc1ccc(CNC(=O)Nc2ccccc2)o1 was read as HPGD block -8%, 12-hLO inh 11%, ALDH1A1 block 9%, IMPase inh -12, PNC inhibitor 11 and IMPase Li inh 26%[38.3 µM].
Fc1ccc(NC(=S)Nc2cccc3cnccc23)cc1 was read as ALDH1A1 block 7.9µM* and IMPase Li inh 32%.
Cc1cccc(-c2nc(=S)c3c(n2Cc2ccco2)CCCC3)c1 was read as HPGD block -15%, 12-hLO inh -20%, ALDH1A1 block inconclusive, IMPase inh -13, PNC inhibitor inconclusive and IMPase Li inh inconclusive.

Screens as filed in PubChem BioAssay.
